High-throughput results from PubChem.
Compounds with a hit are over-represented: about 3% of the library has one in this group of screens.
Vc quorum ag: inducers of Vibrio cholerae quorum light production without autoinducers, primary screen, BH1578 luxS cqsA deficient, single point; V. cholerae BH1578 lux reporter, luminescence, 6 h; activation, % at 18.7 µM; hit rate 0.16% among 350,000; in the data active = activation mostly above about 9.7%, no sharp cut-off; inconclusive = no clear call, values can overlap the other calls; inactive = mostly below about 3.7%
GDH-TPI counter-1: GDH-TPI coupling enzyme inhibitors, primary screen, artefact control for M. tuberculosis FBA inhibitor project, biochemical, absorbance, full deck | GDH-TPI coupled enzyme counterscreen, NADH absorbance | inhibition, % at 4.8 µM | hit rate 1.2% among 360,000; in the data active = inhibition above about 30%;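 also: 0% = DMSO wells and 100% = wells lacking the enzyme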
BioA inh: M. tuberculosis BioA enzyme inhibitors, primary screen, biochemical, plate reader, single point, HTS. hit rate 0.096% among 360,000. 7,8-diaminopelargonic acid synthase BioA (Mycobacterium tuberculosis). purified M. tuberculosis BioA enzyme. inhibition, % at 9.99 µM. AID 602481, 2012; in the data active = inhibition above about 40%; inconclusive = no clear call, values can overlap the other calls
FBA Mtb inh: Mtb FBA enzyme inhibitors, primary screen, biochemical, fluorescence, strain H37Rv | purified M. tuberculosis FBA, fluorescence read-out | inhibition, % at 1 µM | Fructose-bisphosphate aldolase (Mycobacterium tuberculosis (strain ATCC 25618 / H37Rv)), … | hit rate 2.3% among 360,000 | AID 588726, 2011;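 also: 0% = vehicle and 100% = reference inhibitor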
Target sequence (P9WQA3 whole entry, looked up): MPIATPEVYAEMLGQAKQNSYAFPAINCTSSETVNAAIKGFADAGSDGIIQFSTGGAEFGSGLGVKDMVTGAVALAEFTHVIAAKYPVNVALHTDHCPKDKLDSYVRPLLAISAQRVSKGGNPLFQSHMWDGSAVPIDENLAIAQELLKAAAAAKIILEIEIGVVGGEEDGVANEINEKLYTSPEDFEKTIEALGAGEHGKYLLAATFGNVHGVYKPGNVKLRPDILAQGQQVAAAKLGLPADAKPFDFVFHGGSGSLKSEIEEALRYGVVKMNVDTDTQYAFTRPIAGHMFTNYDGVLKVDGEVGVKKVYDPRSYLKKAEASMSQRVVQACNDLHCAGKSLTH
Mtb FBA confirm: M. tuberculosis aldolase blockers, biochemical, fluorescence, strain H37Rv, confirmation | shares compounds with FBA Mtb inh | purified M. tuberculosis FBA, fluorescence read-out | inhibition, % at 1 µM | hit rate 78% among 5,600 | AID 651616, 2012;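 also: 0% = vehicle wells and 100% = reference inhibitor wells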
GDH-TPI counter-2: GDH-TPI coupling enzyme inhibitors, artefact control for M. tuberculosis FBA inhibitor project, biochemical, fluorescence, high throughput. shares compounds with FBA Mtb inh. GDH-TPI coupled enzyme counterscreen. inhibition, % at 1 µM. hit rate 81% among 5,600. AID 652141, 2013; in the data active = inhibition above about 10%
GDH-TPI DR: GDH-TPI coupling enzyme inhibitors, dose response, artefact control for M. tuberculosis FBA inhibitor project, biochemical, fluorescence, IC50; shares compounds with FBA Mtb inh; GDH-TPI coupled enzyme assay, artifact counterscreen; IC50, µM; hit rate 79% among 170; AID 652145, 2013; call rule not given here
Starred values were filed as active, the others as inactive; i = inactive; u = inconclusive; x = not tested or not shown; + = active, no number. Rule as the data show it, unless noted: active = inhibition above about 27%; inactive = the rest.

SMILES | Vc quorum ag | GDH-TPI counter-1 | BioA inh | FBA Mtb inh | Mtb FBA confirm | GDH-TPI counter-2 | others
O=C(OCC(=O)N1CCN(c2ccccc2)CC1)c1ccccc1NCCO | 3 | 19 | x | 100* | + | +
CC(=O)Nc1ccc(NC(=O)Oc2ccccc2)cc1 | i | 4 | -1 | 1 | x | x
CN1CCN(C(=O)C[C@H]2C[C@@H]3c4cc(NC(=O)Nc5ccccc5F)ccc4O[C@@H]3[C@@H](CO)O2)CC1 | x | x | -4 | x | x | x
COCCCNc1ccn2nc(-c3ccc(Cl)cc3)cc2n1 | -1 | 14 | 0 | 34* | 87* | 76*
Cc1cccc(NC(=O)CN2C(=O)N/C(=C\c3ccc(-c4cccc(C(=O)O)c4)o3)C2=O)c1 | 0 | 18 | x | 34* | 189* | 143*
C[C@@H]1CN([C@H](C)CO)C(=O)c2cccc(NS(C)(=O)=O)c2O[C@@H]1CN(C)S(C)(=O)=O | x | x | -4 | x | x | x
COc1ccc(C2Nc3ccccc3C(=O)N2c2ccc(C)cc2)cc1COc1ccccn1 (centres undefined) | 0 | 11 | x | 34* | + | +
Cc1cc(C)n2cc(CSc3ncn[nH]3)nc2n1 | -1 | 3 | 1 | 95* | 1 | -7
Cc1cccc(NC(=S)N(Cc2ccco2)C(C)c2cccs2)c1 (centres undefined) | i | 16 | 0 | 2 | x | x
CN(CC(=O)Nc1ccc(F)cc1)C(=O)c1cc(-c2ccco2)nc2ccccc12 | i | 12 | 1 | 30* | + | +
Cc1occc1C(=O)N/N=C/C(Br)=C/c1ccccc1 | i | 11 | 1 | -3 | x | x
CCCn1nc2cc(C(=O)NCCCCc3ccccc3)ccc2c1OCC | -1 | 9 | -1 | 53* | 132* | 104*
CCOC(=O)c1nc(N)c(C(=O)OCC)[nH]1 | -1 | 6 | -3 | 59* | 198* | 166*
O=C(COc1ccc2ccccc2c1)N1CCN(c2ccccc2)CC1 | -1 | -6 | 0 | -2 | x | x
C#CCn1c(=NC(=O)c2sc3ccccc3c2Cl)sc2cc(S(N)(=O)=O)ccc21 | 0 | 42* | -6 | 39* | + | +
C[C@H](CO)N1C[C@H](C)[C@H](CN(C)S(=O)(=O)c2ccccc2)Oc2ccc(NC(=O)Nc3cccc4ccccc34)cc2CC1=O | x | x | -7 | x | x | x
Cc1ccc(-c2nc3ccccn3c2Nc2ccccc2)o1 | 0 | 8 | x | 108* | 138* | 127*
O=C(C1=C[C@@H](c2csc3ccccc23)C[C@@H](OCCCCO)O1)N1CCCCCCC1 | x | x | 0 | x | x | x
Cc1cccc(NC(=O)NNC(=O)c2ccc3ccccc3c2O)c1 | i | 6 | -1 | 29* | 81* | 59*
CCCN(C)C[C@@H]1Oc2cc(-c3ccc(C#N)cc3)ccc2S(=O)(=O)N([C@@H](C)CO)C[C@@H]1C | x | x | -3 | x | x | x
Cc1nc2cc(-c3ccccc3)nn2c(C)c1CCC(=O)NCc1ccco1 | 0 | 8 | -1 | 6 | x | x
CCOc1ccccc1-c1cncc(NC)n1 | -2 | 17 | 0 | 74* | 66* | 47*
COc1ccc(-n2c(C)c(C(C)=O)c(C(C)=O)c2C)cc1 | -10 | 6 | 2 | 2 | x | x
C[C@H](CO)N1C[C@H](C)[C@@H](CN(C)Cc2ccc(C(=O)O)cc2)Oc2ccc(NC(=O)Nc3cccc4ccccc34)cc2CC1=O | x | x | -1 | x | x | x
CCNC(=S)Nc1cccc(NC(=O)c2ccccc2O)c1 | i | 5 | 0 | 37* | 3 | -4
SMILES | Vc quorum ag | GDH-TPI counter-1 | BioA inh | FBA Mtb inh | Mtb FBA confirm | GDH-TPI counter-2 | others
Cc1cc(C)n2ncc(C(=O)NCc3ccc(Cl)cc3)c2n1 | i | 5 | 0 | 34* | 118* | 89*
CCn1c(C(C)NC(=O)c2ccc(Cl)cc2)n[nH]c1=S (centres undefined) | 3 | -3 | 0 | 40* | 107* | 86*
CCCc1cc(=O)oc2cc(OCc3ccc(C(=O)O)o3)ccc12 | 1 | 13 | 1 | 36* | 17 | 1 | GDH-TPI DR=4.8*
Cc1c(C)c2ccc(OCC(=O)Nc3ccc(CN4CCOCC4)cc3)cc2oc1=O | 1 | 10 | 0 | 47* | 88* | 86*
COc1ccccc1-c1cncc(NC(C)=O)n1 | i | 13 | 3 | 2 | x | x
CCOc1ccc2[nH]c3c(NCCCOC)ncnc3c2c1 | i | 1 | 1 | 110* | + | +
S=c1[nH]nc(-c2cccs2)n1Cc1ccccc1 | i | -1 | x | 28* | 86* | 59*
Cc1ccc(/C=c2\sc3nc(-c4ccccc4Br)nn3c2=O)o1 | i | 26 | -4 | -1 | x | x
C[C@H](CO)N1C[C@H](C)[C@H](CN(C)S(=O)(=O)c2ccc(F)cc2)Oc2ccc(NC(=O)Cc3ccccc3)cc2CC1=O | x | x | 1 | x | x | x
CN(C)c1ccc2c(O)cc(=O)n(C)c2c1 | i | 18 | -1 | 37* | 29* | 25*
CCN1CCN(C(=S)Nc2cc(C(=O)OC)ccc2C(=O)OC)CC1 | 0 | 15 | u | 31* | 135* | 115*
CCOc1ccc(/C=N/Nc2cc(N3CCOCC3)ncn2)c(O)c1 | i | 24 | -1 | 4 | x | x
CCOC(=O)COc1c(-c2ccc(OC)cc2)oc2ccccc2c1=O | 5 | 43* | -1 | 68* | + | +
Cc1cc(OC(C)C(=O)NCC2CCC(C(=O)O)CC2)c2c(C)c(C)c(=O)oc2c1 (centres undefined) | 0 | 10 | -1 | 9 | x | x
COc1ccc2[nH]c3c(NCCN(C(C)C)C(C)C)ncnc3c2c1 | -5 | 2 | 4 | 54* | + | 184*
COc1ccc2oc(C(=O)Nc3nnc(C)s3)c(C)c2c1 | i | 23 | -1 | 29* | 81* | 63*
CCC(C)NC(=O)c1cc(-c2cccs2)nc2ccccc12 (centres undefined) | i | 21 | -2 | 94* | 101* | 92*
C[C@H]1CN([C@@H](C)CO)C(=O)c2cccc(NS(=O)(=O)c3ccc(Cl)cc3)c2O[C@H]1CN(C)Cc1ccc(C(=O)O)cc1 | x | x | -3 | x | x | x
Cc1c(C)c2c(OCC(=O)NCc3ccncc3)cc3c(c2oc1=O)CCC(C)(C)O3 | 0 | 8 | 1 | 31* | + | +
C[C@H]1CCCCO[C@@H](CN(C)C(=O)CCCN(C)C)[C@@H](C)CN([C@@H](C)CO)C(=O)c2cc(NS(=O)(=O)c3ccccc3)ccc2O1 | x | x | 3 | x | x | x
